Screening results from PubChem BioAssay.
Tg IFNy HTS = inhibitors of Toxoplasma gondii growth with IFN-gamma; Toxoplasma gondii growth in IFN-gamma-treated host cells; stronger effect = lower value; activity change, negative = inhibition, % (no concentration beside the values); actives 3.8% (n = 69,000); AID 1259416; in the data active means activity change below about -70%, passing the limit was not always enough;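 further: host cells are HeLa cells infected with Toxoplasma gondii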
* marks the source's active call; other numbers are inactive results; ! = not active in a repeat. This excerpt belongs to a sample that is enriched for hits.

Cc1cc(CN2C[C@H](OCC3CCOCC3)[C@@H]3COC[C@@H]32)oc1C was read as Tg IFNy HTS -2.
For O=c1cc(-c2ccccc2)oc2cc(O)ccc12 the results were Tg IFNy HTS 28.
`C[C@]12CCC3c4ccc(O)cc4CCC3C1C[C@@H](O)[C@@H]2O` (some centres undefined) gave Tg IFNy HTS -4.
For CCCCCCCCCCOC1CCS(=O)(=O)C1 (centres undefined) the results were Tg IFNy HTS -84*.
Cc1ccccc1NC(=O)CN1C(=O)CCc2cc(S(=O)(=O)N3CCCC3)ccc21 was read as Tg IFNy HTS 30.
Screening CN1C[C@@H]2C3(CCN(C(=O)C4CCOCC4)CC3)CC[C@]2(C(=O)N(C)C)C1 returned Tg IFNy HTS -6.
CCN(CC)CCNC(=O)c1c(C)[nH]c(/C=C2\C(=O)Nc3ccc(F)cc32)c1C was read as Tg IFNy HTS -75*.
Screening O=C1CCc2cc(NC(=O)c3n[nH]c4ccccc34)ccc2N1 returned Tg IFNy HTS 137.
`CN1CCC2(C=C(C(=O)NC3CC3)c3ccccc32)CC1` gave Tg IFNy HTS -3.
`Cc1ccc(NC(=O)N2CCC(c3nc(C(=O)N(C)C)c(C)o3)CC2)cc1` gave Tg IFNy HTS 30.
`CN1C(=O)N(Cc2ccccc2)C(=O)C12CCN(Cc1nc3ccccc3s1)CC2` gave Tg IFNy HTS 2.
Screening CC(C)(C)CC(C)(C)c1ccc(O)c(-n2nc3ccccc3n2)c1 returned Tg IFNy HTS -5.
Screening COC1C2CCC1N(S(=O)(=O)c1cccs1)C2 (centres undefined) returned Tg IFNy HTS -77*.
For CCCN1C(=O)CCc2cc(NC(=O)c3ccn(CC)n3)ccc21 the results were Tg IFNy HTS 96.
Screening COCCN1C2(CCN(Cc3nccs3)C2)c2ccccc2S1(=O)=O (centres undefined) returned Tg IFNy HTS 3.
Screening C=CCN1C(=O)CCC12CCN(Cc1c(C)noc1C)CC2 returned Tg IFNy HTS 9.
C[C@H]1O[C@@H](n2cc(F)c(=O)[nH]c2=O)[C@H](O)[C@@H]1O was read as Tg IFNy HTS -91*.
For O=C(CN1C(=O)c2cccc3cccc(c23)C1=O)OCCCc1ccncc1 the results were Tg IFNy HTS -73*.
For C/C=C/c1ccc2c(c1)O[C@H](CN(C)C(=O)Nc1ccc(OC)cc1)[C@H](C)CN([C@@H](C)CO)S2(=O)=O the results were Tg IFNy HTS inactive.
Screening COc1ccc(-c2c(C)nc3ccc(Cl)cc3c2-c2ccccc2)cc1OC returned Tg IFNy HTS -95*.
`CCN(CC)CCCC(C)Nc1c2ccc(Cl)cc2nc2ccc(OC)cc12` (centres undefined) gave Tg IFNy HTS -72*!.
Cc1cc(C(=O)Nc2ccc3c(c2)C(=O)N(C)[C@@H]2CC[C@@H](CC(=O)O)O[C@H]2CO3)no1 was read as Tg IFNy HTS 14.
`N#Cc1cc2c(c3c1CCc1ccccc1-3)-c1ccccc1CC2` gave Tg IFNy HTS -80*.
`CO[C@H]1CN(C)C(=O)c2cc(NC(=O)c3nc4ccccc4s3)ccc2OC[C@H](C)NC[C@@H]1C` gave Tg IFNy HTS -17.
For CCOC(=O)c1cccc(NC(=O)C2CCN(S(=O)(=O)c3ccc4[nH]c(=O)ccc4c3)CC2)c1 the results were Tg IFNy HTS 287.
Cc1cc(C)n(-c2ccc(NCc3cc4c(cc3C)n(C)c(=O)n4C)cc2)n1 was read as Tg IFNy HTS 4.
`CCCS(=O)(=O)N1Cc2cc(-c3ccn[nH]3)ccc2C1c1cnco1` (centres undefined) gave Tg IFNy HTS 3.
Screening CCOC(=O)c1c(C)n(S(=O)(=O)CC)c2cc(OC)c(NS(=O)(=O)CC)cc12 returned Tg IFNy HTS -35.
`COc1ccc(C2(NCC(C)(C)CN3CCN(C)CC3)CCCC2)cc1` gave Tg IFNy HTS -45.
Screening COc1ccccc1N1CCC(N2CCOC(C(F)(F)F)C2)CC1 (centres undefined) returned Tg IFNy HTS -3.
COc1ccccc1-c1ccc(NC(=O)CC2(C)C(=O)N=C3C=CC=CN32)cc1 (centres undefined) was read as Tg IFNy HTS 13.
`Cc1ccc2c(c1C)-n1cccc1C1(CCN(S(=O)(=O)c3ccc(F)c(Cl)c3)CC1)N2` gave Tg IFNy HTS 10.
CCCc1cc(N2CCC(N3CCSCC3)CC2)nc(C)n1 was read as Tg IFNy HTS -4.
`O=C(Cn1ncc2c(N3CCCCCC3)ncnc21)NCc1ccccn1` gave Tg IFNy HTS 53.
`CNc1ncc(CN(C)c2nc(-c3cccnc3)nc3c2cnn3C)cn1` gave Tg IFNy HTS -14.
For OCC(O)CN1CCN(c2ccccc2)CC1 (centres undefined) the results were Tg IFNy HTS -5.
Screening O=c1ccc(CCn2c(=O)oc3ccccc32)n[nH]1 returned Tg IFNy HTS -8.
`CC[C@@H](C(=O)C(C)[C@@H](O)[C@H](C)CCc1ccc(C)c(O)c1C(=O)O)C1OC(CC)(C2CC[C@](O)(CC)[C@H](C)O2)C[C@@H]1C` (some centres undefined) gave Tg IFNy HTS -74*.
For Cn1c2c(ccc1=O)CC(NC(=O)C1CCOC1)CC2 (centres undefined) the results were Tg IFNy HTS 36.
COc1ccc(CCNC(=O)C2CCCN2C(=O)Nc2ccc(C)cc2)cc1OC (centres undefined) was read as Tg IFNy HTS 23.
`CN(C)CC1CN(Cc2ccncc2)Cc2nccn2C1` (centres undefined) gave Tg IFNy HTS 21.
`Cc1nc2cc(C3CCOCC3)nn2c(NCCCNC(=O)c2ccccn2)c1C` gave Tg IFNy HTS 0.
Screening CCn1cc(CN2CCN(C(=O)c3cc4c(F)cccc4[nH]3)CC2)c(C)n1 returned Tg IFNy HTS -108*.
Cc1cccc(C(=O)N2CCc3c([nH]c4ccccc34)C2c2ccc(F)cc2)c1 (centres undefined) was read as Tg IFNy HTS -44.
For CC(C)n1c(C(=O)Nc2cccc(F)c2)nc2c1CCN(Cc1ccccc1)C2 the results were Tg IFNy HTS -30.
Screening COc1cccc(NC(=O)Nc2ccc(-c3nc(-c4ccc(C)cc4C)co3)cc2)c1 returned Tg IFNy HTS 2.
O=C(NCCc1csc(-c2ccc(F)cc2)n1)c1cccc(C(F)(F)F)c1 was read as Tg IFNy HTS -34.
`Cc1noc(-c2cc(=O)n(CC(=O)NC3CCCC3)c3ccccc23)n1` gave Tg IFNy HTS 68.
Screening COc1ccc(-c2ccccc2C(N)=O)cc1Cl returned Tg IFNy HTS 7.
For O=C(c1ccc[nH]1)N1CCC2(CC1)OCCNc1ccccc12 the results were Tg IFNy HTS -9.
Cc1ccc(-c2nc(NC(=O)c3cncc(-c4cccs4)c3)sc2C)cc1Cl was read as Tg IFNy HTS -21.
Screening Cc1ccc(Nc2nc(C(=O)NCc3cccnc3)nc3ccccc23)cc1 returned Tg IFNy HTS -82*.
Screening O=c1cc(CN2CCCC(CCc3ccc(F)c(F)c3)C2)nc2nc[nH]n12 (centres undefined) returned Tg IFNy HTS 0.
C=CCOCC1c2nnn(C)c2CCN1Cc1ccoc1 (centres undefined) was read as Tg IFNy HTS -5.
COc1ccc(S(=O)(=O)N2CC3CCC2C3Oc2cccnc2)cc1 (centres undefined) was read as Tg IFNy HTS -4.
Cc1onc(-c2c(Cl)cccc2Cl)c1C(=O)N(C(C)C)C(C)C was read as Tg IFNy HTS 38.
O=C(NCc1nc(Cc2ccccc2)no1)c1cnn2c(-c3ccccc3)ccnc12 was read as Tg IFNy HTS -7.
